Screening data (PubChem BioAssay)
TLR4-MyD88 inh – blocks binding of human TLR4 to MyD88; O00206; Cell-based TLR4-MyD88 binding inhibition assay; inhibition, % at 10 µM; 16,000 tested, 0.06% active; AID 811; in the data active means inhibition above about 45%
KOR antag MB – antagonists of human kappa opioid receptor OPRK1, Maybridge library; AID 652031; OPRK1 cells, antagonist mode, fluorescence readout; 16,000 tested, 0.4% active; inhibition, % at 9 µM; in the data active means inhibition above about 50%
rat GALR2 agon – agonists of rat galanin receptor 2 (GALR2); activation, % at 10 µM; 16,000 tested, 0.5% active; cell-based GALR2 agonist screen; in the data active means activation above about 15%
Target sequence (O08726 whole entry, looked up): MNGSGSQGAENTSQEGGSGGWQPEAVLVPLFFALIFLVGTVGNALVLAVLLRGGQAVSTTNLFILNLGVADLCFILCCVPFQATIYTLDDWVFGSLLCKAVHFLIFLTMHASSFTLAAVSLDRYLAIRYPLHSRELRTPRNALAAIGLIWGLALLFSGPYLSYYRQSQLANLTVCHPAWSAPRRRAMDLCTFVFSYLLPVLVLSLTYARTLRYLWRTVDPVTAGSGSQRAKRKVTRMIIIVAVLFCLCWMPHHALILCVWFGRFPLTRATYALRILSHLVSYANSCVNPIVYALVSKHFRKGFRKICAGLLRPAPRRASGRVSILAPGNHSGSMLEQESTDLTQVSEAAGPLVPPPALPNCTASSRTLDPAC
S1P1 ag – activates the human S1P1 receptor; P21453; activation, % at 4.5 µM; S1P1 agonist cell-based reporter assay; 16,000 tested, 1.5% active; AID 1044; in the data active means activation above about 80%
Each line names hits and unclear results; the compound was inactive in the other large screens. Shown are actives, neighbours in structure and some others; about 2.1% of the full set was active somewhere.

CC(C)(C)C(=O)OCc1nc(-c2cc(-c3ccccc3)no2)cs1	none (no result: TLR4-MyD88 inh)
COc1ccc(C(=O)NNc2c([N+](=O)[O-])cc(C(F)(F)F)cc2[N+](=O)[O-])cc1	none
CC(=O)c1ccc(Oc2ccc([N+](=O)[O-])cc2)cc1	none
Cc1csc2ncnc(NCCc3ccc(Cl)cc3)c12	S1P1 ag 102
CS(=O)(=O)/C(C#N)=C\c1ccc(Cl)s1	KOR antag MB 57
O=[N+]([O-])c1ccc(N2CCc3ccccc32)cc1	KOR antag MB 65
COc1ccc([N+](=O)[O-])c(S(=O)(=O)c2ccc(Cl)cc2)n1	KOR antag MB 82, S1P1 ag 104
CCOC(=O)c1cc(C(=O)OC)c(C)nc1N1CCC(NC2CCCCC2O)CC1 (centres undefined)	KOR antag MB 92
O=C(NNc1c([N+](=O)[O-])cc(C(F)(F)F)cc1[N+](=O)[O-])c1ccccc1-n1cccc1	S1P1 ag 109
Cc1c(NCN2C(=O)CCC2=O)cc2c(c1[N+](=O)[O-])C(C)(C)CC2(C)C	S1P1 ag 81
Cc1csc2ncnc(NNC(=O)c3ccc(Cl)cc3)c12	none
O=C(Nc1ccccc1)Nc1nnc(C(F)(F)F)s1	S1P1 ag 109
N#Cc1cccc(C#N)c1Oc1ccc(N)cc1	KOR antag MB 94
COc1ccc(-c2nc3cc4c(cc3o2)Oc2ccccc2N4)cc1	KOR antag MB 79
CC(C)c1ccc(NC(=O)Cn2cccc(C(F)(F)F)c2=O)cc1	none
N/C(=N\OC(=O)c1c(F)cccc1F)c1cccc(-n2cccc2)c1	S1P1 ag 95
O=C1c2ccc(Cl)c3c(N4CCSCC4)ccc(c23)C(=O)N1c1ccccc1	KOR antag MB 58
O=C(NNC(=O)c1csc(CS(=O)(=O)c2ccc(Cl)cc2)n1)c1ccc(Cl)cc1	none
COc1ccc(SCCc2nnc(-c3ccccc3)o2)cc1	none
CCOC(=O)c1sc(-c2ccccc2)nc1C	S1P1 ag 97
C1=C(N2CCOCC2)Cc2ccccc21	none
O=C1NC(=O)c2cc([N+](=O)[O-])c(SCc3ccc(Cl)cc3)cc21	none
CC(NC(=S)N/N=C/c1cc(Cl)cc(Cl)c1O)c1ccccc1 (centres undefined)	rat GALR2 agon 27
O=C(Nc1nnc(C(F)(F)F)s1)c1ccccc1	none
COc1cc(C(=O)NC(=S)Nc2nc(-c3ccc(F)cc3)cs2)cc(OC)c1OC	none
CC(C)(C)C(=O)OCc1nc(-c2ccc3c(c2)OCO3)cs1	S1P1 ag 92
COc1c(Cl)cc(Cl)cc1-c1csc(NC(=O)C(Cl)(Cl)Cl)n1	S1P1 ag 89
CSc1nccc(-c2ccc(S(=O)(=O)Nc3cc(C(F)(F)F)cc(C(F)(F)F)c3)s2)n1	S1P1 ag 88
Oc1c(Cl)cc(Cl)cc1/C=N/NC(=S)NNc1ccccc1	none
CCN(CC)C(=S)Oc1ccc([N+](=O)[O-])cc1	none
CCOC(=O)c1sc(COc2cccc(Cl)c2)nc1C	S1P1 ag 91
O=C(Sc1ccccn1)c1cnn(-c2ccc([N+](=O)[O-])cc2)c1C(F)(F)F	none
N#Cc1c(S/C=C(\O)c2cc3ccccc3o2)nc2c(c1C(F)(F)F)CCCC2	KOR antag MB 77
O=C1OC([N+](=O)[O-])Cc2ccccc21 (centres undefined)	none
O=[N+]([O-])c1ccc(N2CCC(n3cccc3)CC2)cc1	none
CC(=O)c1sc2nc(-c3cccs3)cc(C(F)(F)F)c2c1N	KOR antag MB 89
O=C1CN(c2ccc(OC(F)(F)F)cc2)C(=O)CN1CC1CC1	rat GALR2 agon 44
O=C(Cn1c2c(c(=O)n3ncnc13)CCC2)N/N=C/c1cccs1	none
CC(=NCCc1ccccc1)C1CCOC1=O (centres undefined)	S1P1 ag 114
O=C(NCCSCc1cccc(C(F)(F)F)c1)N1CCSCC1	none
Cc1cc(C)c2c(N)c(C(=O)Nc3nnc(-c4cccs4)s3)sc2n1	none
O=C(O)CC(CC(=O)Nc1ccc(I)cc1F)c1ccccc1 (centres undefined)	none
CCOC(=O)COc1ccccc1/C=C(\C#N)C(=O)c1ccc(Cl)cc1	none
CN(C)/C=c1\s/c(=C/C(=O)c2cccs2)[nH]c1=O	none
CCCCc1cc(C)c2[nH]c(=O)cc(C)c2c1	none
O=S1(=O)CCN(Cc2cc3ccccc3s2)CC1	rat GALR2 agon 36
O=S(=O)(Cc1ccc(Cl)cc1)NCc1cccnc1	rat GALR2 agon 27
CCOC(=O)C1CCN(C(=O)c2sc(-c3ccccc3)nc2C)CC1	none
Cn1c(N2C(=O)c3cccc4cccc(c34)C2=O)nc2ccccc21	none
Cn1c2c(c(=O)n3ncnc13)CCCC2	S1P1 ag 91
CCOC(=O)c1cc(N2C(=O)c3ccccc3C2=O)ccc1N1CCCCC1	none
CS(=O)(=O)/C(C#N)=C/c1ccccc1OCc1c(Cl)cccc1Cl	rat GALR2 agon 18
O=C(/C(=C\c1cccs1)c1ccsc1)N1CCOCC1	none
Cc1cc(NC(=O)CN2CCOCC2)no1	none
N#C/C(=C\c1cccs1)C(=O)N1CCOCC1	S1P1 ag 100
N#C/C(=N\Nc1ccc(OC(F)(F)F)cc1)C(=O)c1ccsc1	S1P1 ag 107
